# Screening results (PubChem BioAssay)
# Pf growth 96h = P. falciparum growth inhibition at 96 hour, primary screen for plastid delayed-death inhibitors. hit rate 6.9% among 320,000. P. falciparum luciferase reporter growth, 96 h. Potency, µM (series often up to 28.7 µM), for the others: at the highest dose activity change, negative = inhibition, actives largely listed as inhibitors. AID 504834; also: potency is read from the fitted curve at half-maximal effect; % is scaled to controls: 0 for no effect and ±100 for the full control effect
#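 Infected RBCs, 2% Hct / 0.05% parasitemia final; luciferase-reporter P. falciparum; cpd 96 h, 37 C, 5% CO2; luciferase detection reagent; luminescence.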
# Pf growth 48h = inhibits P. falciparum growth in the first generation, 48 h; P. falciparum luciferase growth in erythrocytes, 48 h; Potency, µM (top dose mostly 28.7 µM), for the others: at the top dose activity change, negative = inhibition, most hits filed as inhibitors; hit rate 5.9% among 310,000; also: potency is read from the fitted curve at half-maximal effect; % is scaled to controls: 0 for no effect and ±100 for the full control effect
#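 Read-out is firefly luciferase luminescence from an integrated reporter in P. falciparum, so falling signal marks reduced parasite growth. Infected erythrocytes were at 2% hematocrit and 0.1% parasitemia (final) in Albumax-supplemented RPMI 1640.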
# HCV inhibitor = HCV inhibition | hit rate 3.4% among 340,000 | Huh7.5.1 HCVcc-Cre infection, luciferase reporter, 44 h | AID 651820 | Potency, µM (doses to about 41.8 µM), for the others: at the highest dose activity change, negative = inhibition, usual class: inhibitors; also: potency is read from the fitted curve at half-maximal effect; % is scaled to controls: 0 for no effect and ±100 for the full control effect
#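 A cell-based infection assay in which seeded cells (1,000 per well) receive test compound after 4 h, are inoculated with HCVcc-Cre at approximately 0.5 moi, and are incubated 44 h before luminescence detection.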
# Shiga inhibitor = inhibitors of Shiga toxin in Vero cells; Vero cells, Shiga toxin protein synthesis inhibition reporter; inhibition, % at 38.7 µM; hit rate 9.2% among 290,000; in the data active = inhibition mostly above about 28%, no sharp cut-off; inactive = mostly below about 43%; also: 0% is about no effect
# AMA1 RON2 block = disrupts binding of P. falciparum AMA1 to RON2; AID 720542; hit rate 0.2% among 360,000; AlphaScreen AMA1-biotinylated RON2 peptide binding; Potency, µM (top dose mostly 58.2 µM), for the others: at the top dose activity change, negative = inhibition, usual class: inhibitors;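 also: potency is read from the fitted curve at half-maximal effect; 0% = vehicle wells and -100% = peptide control; nearly all actives have a fitted effect of over 45% in size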
#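 AMA1 (3D7) with his tag at 25 nM final met compounds first, then biotinylated RON2 peptide at 25 nM; detection used donor plus acceptor beads, 10 µg/mL apiece, read by AlphaScreen after 30 min at room temperature.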
# CHX counter = counter-screen for Shiga toxin inhibitors: cycloheximide protein synthesis inhibition. hit rate 12% among 300,000. cell reporter, cycloheximide protein synthesis inhibition counterscreen. max response, %. AID 2314; in the data active = max response mostly above about 13%, no sharp cut-off; inactive = mostly below about 14%; also: read at 38.3 µM for the half of the compounds with a filed dose; 0% is about no effect
# * = called active by the depositor; i = inactive; ? = inconclusive; · = no result given; + = active, no number; [ ] = remark or other dose. A selection: hits, their analogues and other compounds. The true share with any hit is near 21%. Unless noted, calls follow the shape of the dose curve; as a rule, active = well fitted curve in the direction sought with a large enough effect; inconclusive = small, poorly fitted or top-dose-only effect, or another doubt; inactive = no such curve, though single readings can be large; an effect the other way counts as inactive or inconclusive.
SMILES,Pf growth 96h,Pf growth 48h,HCV inhibitor,Shiga inhibitor,AMA1 RON2 block,CHX counter
O=C(c1ccncc1)c1ccc(NS(=O)(=O)c2ccc(Br)s2)cc1,-25%,19%,-11%,12,-7%,-1
COc1ccc(CNC(=O)c2ccc(Cl)c(S(=O)(=O)N3CCCCCC3)c2)cc1,·,·,·,·,-9%,·
COc1ccc(NC(=O)CN(C)C(=O)CCc2c[nH]c3ccccc23)cc1,18%,0%,-16%,6,3%,-3
Cc1cccc(NC(=O)c2ccc(OCC3CCCO3)cc2)c1C (configuration not stated),32%,13%,-6%,45*,20%,30*
CC(Oc1ccc2ccc(=O)oc2c1)C(=O)NC1CC(C)(C)NC(C)(C)C1 (configuration not stated),31%,37%,22%,3,0%,8
Cn1c(=O)[nH]c(=O)c2c1nc(SCC(O)CCl)n2Cc1ccccc1 (configuration not stated),?,-2%,-14%,-8,-2%,-3
CN1C(=O)CC(N2CCN(CCN=CC3=C(O)CC(C)(C)CC3=O)CC2)C1=O (configuration not stated),12µM*,-11%,18%,19,48%,8
CCN(C(=O)CSc1nc2cc(C(=O)OC)ccc2c(=O)n1Cc1ccco1)c1cccc(C)c1,-7%,4.7µM*,?,-1,3%,-2
COc1ccc(Nc2nnc(SCC3CCCO3)s2)cc1 (configuration not stated),?,0%,?,54,8%,24*
Cc1cccc(-c2nnn(CC/C(N)=N/O)n2)c1,61%,84%,10%,+,15%,23*
CC(C)Oc1ccc(C(=O)Nc2ccc3c(c2)n(C)c(=O)n3C)cc1,58%,212%,?,47,2%,23
COc1cc(/C=C2/NC(=O)N(CC(=O)Nc3cccc(C)c3)C2=O)ccc1OCC(N)=O,-16%,?,10µM*,-13,-15%,-3
Cc1cc(/C=N\NC(=O)CC(=O)NC2CCCCC2)c(C)n1-c1ccc(Cl)c(Cl)c1,?,5%,12%,26,-7%,-2
O=C(NNC(=O)C1C2CCC(C2)C1C(=O)O)c1ccc(Br)o1 (configuration not stated),36%,13%,-1%,76*,·,42*
Cc1ccccc1C(=O)N(C)[C@H]1C[C@H]2c3[nH]c4ccccc4c3CCN2C(=O)[C@H]1[C@H](C)O,·,·,·,·,-11%,·
CCOc1ccccc1N(CC(=O)Nc1ccccc1C(=O)O)S(C)(=O)=O,?,-26%,-1%,2,-2%,1
CCCCNC(=O)C1C2C=CC(C2)C1C(=O)O (configuration not stated),-1%,27%,18%,-9,0%,-5
CCOC(=O)C1(Cc2ccccc2)CCCN(Cc2ccncc2)C1 (configuration not stated),11%,9.3µM*,10%,3,-6%,1
CCc1ccc(Nc2cc(C)nc3nc(C)nn23)cc1,-10%,1.3µM*,1%[8.37 µM],-3,-10%,-2
Cc1cc(C(=O)Nc2ccc3ccccc3c2)c(C)o1,22%,293%,-9%,96*,-10%,32*
O=[N+]([O-])c1ccc2nc(/C=C/c3ccc(Cl)cc3)[nH]c2c1,8.3µM*,8.3µM*,?,153*,-12%,60*
CCCCCCCCCCn1ccc(=N)cc1,?,0.21µM*,22µM*,-19,10%,0
CCCc1cc(=O)oc2cc(OCC(=O)NC(Cc3ccc(Cl)cc3)C(=O)O)ccc12 (configuration not stated),-17%,-1%,0.5µM*,-8,6%,-2
CN1CCc2c(sc(/N=C/c3c[nH]c4ccccc34)c2C(N)=O)C1,3.7µM*,4.1µM*,-7%,16,3%,12
O=c1[nH]c2cccc(F)c2n2cccc12,2%,4%,3%,-8,-8%,-4
O=C(OCc1cn([C@H]2C[C@H](c3ccccc3)N(Cc3cccs3)C[C@@H]2O)nn1)c1ccccc1,·,·,·,·,-12%,·
CN(CC(=O)Nc1ccc(Cl)cc1)C(=O)CN1C(=O)C2CCCCC2C1=O (configuration not stated),·,·,·,·,6%,·
NC1=NC2(CCCCC2)N=C(Nc2ccc(Br)cc2)N1,?,1µM*,?,-9,25%,-5
